# This is a sample that favours compounds with a hit; in the whole collection about 6.9% have one here.
# SKKanGAS inh = inhibitors of SKKanGAS S. pyogenes growth in kanamycin (SK-promoter or general growth effect) | 300,000 tested, 1.3% active | BacTiter-Glo, 6 h | AID 1662 | inhibition, % at 7.5 µM;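 active means mean replicate score, as percent of positive control median, at least 50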;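 further: strain carries kanamycin resistance gene driven by streptokinase promoter and grows in 40 µg/ml kanamycin; loss of luminescence reflects streptokinase promoter inhibition or plain growth inhibition; 0% = median of DMSO wells and 100% = positive control at its reference dose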
# Beta apoptosis = beta cell apoptosis inhibition. AID 435005. protection from apoptosis, % (test concentration not listed). INS-1E cytokine-induced death, ATP luminescence, 48 h; percent of positive-control rescue, neutral wells zero. 300,000 tested, 0.8% active;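 active means Every replicate reaches about 75%, or at least half do and their mean reaches it too, limit read from the data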;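 further: 0% = cytokine-treated negative control wells and 100% = positive control rescue; higher means more ATP so stronger rescue from cytokine killing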
# MPTP block = permeability transition pore inhibition; isolated mouse mitochondria, Ca2+ swelling absorbance, 30 min; inhibition, % at 10 µM; 360,000 tested, 1.4% active;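 active means inhibition of 50% or more, scaled per plate between neutral and stimulator controls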;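 further: 0% = DMSO wells given calcium and 100% = 1 mM EGTA wells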
# Mdm2-MdmX inh = inhibitors of human Mdm2/MdmX interaction. O15151+Q00987. 330,000 tested, 3% active. SaOS-2 split-luciferase Mdm2/MdmX complementation, luminescence. AID 485346. inhibition, % at 8 µM;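 active means inhibition of at least 50% at 8 µM in the primary screen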
# GRIN3A LBD mod = modulators (binders) of human NR3A ligand-binding domain. NR3A LBD differential scanning fluorimetry, Tm shift; 0% = protein alone, 100% = glycine-bound protein. Tm shift relative to glycine control, % at 25 µM. 340,000 tested, 2.5% active. AID 1259313;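 active means melting temperature shift of at least 10% of the positive control shift, at one fixed dose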
# CSC inhib = cancer stem cell inhibition | AID 2717 | 300,000 tested, 1.1% active | inhibition, % at 7.5 µM | cancer stem cell-like cells viability, luminescence; in the data active means inhibition above about 75%; tested in HMLE shEcad cells
# * = called active by the depositor; . = no result shown.
SMILES,SKKanGAS inh,Beta apoptosis,MPTP block,Mdm2-MdmX inh,GRIN3A LBD mod,CSC inhib
Cn1c(=O)oc2cc(S(=O)(=O)N3CCN(c4ccccc4F)CC3)ccc21,-16,-2,0,-2,12*,19
CC(=O)NCCNc1nc2cc(-c3cccc(C(F)(F)F)c3)sc2c(=O)n1C,.,.,1,.,.,.
Cc1[nH]c2ccccc2c1/C=N/NC(=O)c1cc(-c2ccccc2)n[nH]1,1,-1,-4,39,19*,32
OC(COC(c1ccc(F)cc1)c1ccc(F)cc1)CN1CCc2ccccc2C1 (configuration not stated),-2,102*,5,27,0,31
O=C(CCSc1ccccc1)NCC1CCCO1 (configuration not stated),-1,4,-2,-20,17*,-1
COc1ccc(-c2cc(C(F)(F)F)nc(SCc3cccc(C(=O)O)c3)n2)cc1,12,-8,6,10,-399,-4
COc1cccc(/C=C/C(=O)c2cccc([N+](=O)[O-])c2)c1OC,8,0,-2,6,10*,-2
CCOc1ccc(Br)cc1S(=O)(=O)Nc1ccc(Cl)c(S(=O)(=O)N(C)C)c1,12,-1,14,22,0,1
CCOc1cc(N2CCOCC2)c(OCC)cc1NC(=O)CN1CCSC1=O,.,-5,-1,10,0,.
CCN(C[C@H]1N[C@@](CC)(C(=O)OC)[C@H]2C(=O)N(Cc3ccccc3)C(=O)[C@@H]12)C(=O)C1CCCCC1,.,-12,0,-9,0,-4
Cc1ccc(CN2CCN(CC(=O)N=Nc3c(O)[nH]c4ccccc34)CC2)cc1,0,-1,1,25,20*,0
CCc1nnc(NC(=O)CCC(=O)NC2CCCC2)s1,0,-8,-1,12,5,-10
Cc1nc2ccccc2cc1C(=O)N/N=C/c1ccco1,-3,7,0,12,5,-3
CN(CCc1ccccc1)C1CCCN(S(=O)(=O)N(C)C)C1 (configuration not stated),0,.,0,-11,-1,-1
O=[N+]([O-])c1ccc(N/N=C/c2ccc[nH]2)cc1,.,4,10,.,25*,88*
CCOc1ccc(N2C(N)=NC(N)=NC2(C)C)cc1,95*,3,-4,9,2,1
COc1ccc(C(=O)N/C(=C\c2ccc(-c3cccc([N+](=O)[O-])c3)o2)C(=O)NCCCN2CCOCC2)cc1,.,.,0,.,.,.
CCN1C(=O)C(CC(=O)Nc2ccc(OC)cc2)N(Cc2ccc3c(c2)OCO3)C1=S (configuration not stated),-1,0,0,3,22*,25
CCCN(C(=O)c1ccc(N(C)S(=O)(=O)c2ccc(C)cc2)cc1)C1CCS(=O)(=O)C1 (configuration not stated),-9,.,1,17,0,8
COc1ccc2nc(NC3=NCCC3)sc2c1,2,1,-8,-94,2,-2
COc1ccc(C(=O)N2[C@@H](C(C)C)COc3cc(Br)ccc3S2(=O)=O)cc1,.,.,-1,.,-1,.
CN(C)C=NC(=O)c1ccc(N2CCN(c3ncc(C(F)(F)F)cc3Cl)CC2)cc1,-2,-18,4,13,0,-10
CCOC(=O)c1[nH]c(=O)[nH]c1CNc1ccccc1C#N,-4,3,2,10,-1,-12
O=S(=O)(Nc1ccccc1-c1ccccc1)c1ccccc1,.,.,0,.,14*,.
O=C(N/N=C/c1c[nH]c2ccccc12)c1ccccc1,-2,-3,0,-14,18*,-12
SMILES,SKKanGAS inh,Beta apoptosis,MPTP block,Mdm2-MdmX inh,GRIN3A LBD mod,CSC inhib
Nc1ccc(C(=O)N/N=C\C=C\c2ccc([N+](=O)[O-])cc2)cc1,16,11,0,7,15*,-1
CC(C)c1ccc(NC2CCCN(C(=O)CCc3cn[nH]c3)C2)cc1 (configuration not stated),7,-1,1,31,2,-9
S=C(NCCc1cccc(Cl)c1)NCc1ccccc1,.,-2,12,6,.,5
CCOC(=O)C1(Cc2cccc(F)c2)CCN(C(=O)c2cnccn2)CC1,6,-4,4,16,-2,-2
O=c1cc(N2CCCCC2)c(-c2ccccc2)nn1Cc1ccc(Cl)cc1Cl,105*,9,3,24,1,83*
O=C(N/N=C/c1cc(Br)c(O)c(Br)c1O)c1ccc2c(c1)OCCO2,18,91*,-2,29,3,50
CCOc1cccc(C(=O)N(Cc2cccc(F)c2)C2CCS(=O)(=O)C2)c1 (configuration not stated),-7,.,0,6,1,.
CCC(C)N(C(=O)CN1C(=O)NC2(CCc3ccccc32)C1=O)C1CCS(=O)(=O)C1 (configuration not stated),.,-1,3,-1,1,-10
Cc1ccccc1C(=O)Nc1ccc(C(=O)N/N=C/c2ccc(F)cc2)cc1,2,5,1,23,26*,-6
c1ccc2nc(N3CCCC3)c(N3CCCC3)nc2c1,9,-9,1,20,11*,-13
Clc1cc2c(nn1)Nc1ccccc1S2,-1,-3,6,24,2,-4
COc1ccccc1CCN=C(N)NS(=O)(=O)c1ccccc1F,-8,5,1,23,2,9
COc1ccccc1/C=C/C(=O)OCC(=O)c1c[nH]c2ccccc12,.,-3,0,4,11*,.
CCC(=O)Nc1sc(Cc2ccc3c(c2)OCO3)c(C)c1C(N)=O,22,-13,2,4,0,8
Cc1cccc(N2CCN(CC(O)COc3ccccc3Cl)CC2)c1 (configuration not stated),9,-2,1,10,8,-7
COCCNC(=S)N/N=C(\C)c1cccc(C(F)(F)F)c1,-8,1,0,1,52*,13
O=C(COc1ccc([N+](=O)[O-])cc1)NCc1cccnc1,-4,-6,-1,-2,1,-23
Cc1cc(NC(=O)/C=C/c2ccc(F)cc2)n(-c2nc3ccccc3[nH]2)n1,-7,40,-1,40,12*,2
COc1cccc2cc(-c3nnc(SCC(=O)Nc4cc(C(F)(F)F)ccc4Cl)n3N)oc12,11,1,3,38,11*,10
C=CCc1c(C)nc2c(-c3ccccc3)cnn2c1N1CCOCC1,3,-9,0,.,1,0
